Measured values reported in ChEMBL document CHEMBL3988442, “University of Dundee, Small-Polar-MMV Screening Library” (2021).

Biological target: T1, Methionyl-tRNA synthetase, putative (Leishmania donovani (strain BPK282A1)) (UniProt E9BF75)
T1 sequence (whole entry): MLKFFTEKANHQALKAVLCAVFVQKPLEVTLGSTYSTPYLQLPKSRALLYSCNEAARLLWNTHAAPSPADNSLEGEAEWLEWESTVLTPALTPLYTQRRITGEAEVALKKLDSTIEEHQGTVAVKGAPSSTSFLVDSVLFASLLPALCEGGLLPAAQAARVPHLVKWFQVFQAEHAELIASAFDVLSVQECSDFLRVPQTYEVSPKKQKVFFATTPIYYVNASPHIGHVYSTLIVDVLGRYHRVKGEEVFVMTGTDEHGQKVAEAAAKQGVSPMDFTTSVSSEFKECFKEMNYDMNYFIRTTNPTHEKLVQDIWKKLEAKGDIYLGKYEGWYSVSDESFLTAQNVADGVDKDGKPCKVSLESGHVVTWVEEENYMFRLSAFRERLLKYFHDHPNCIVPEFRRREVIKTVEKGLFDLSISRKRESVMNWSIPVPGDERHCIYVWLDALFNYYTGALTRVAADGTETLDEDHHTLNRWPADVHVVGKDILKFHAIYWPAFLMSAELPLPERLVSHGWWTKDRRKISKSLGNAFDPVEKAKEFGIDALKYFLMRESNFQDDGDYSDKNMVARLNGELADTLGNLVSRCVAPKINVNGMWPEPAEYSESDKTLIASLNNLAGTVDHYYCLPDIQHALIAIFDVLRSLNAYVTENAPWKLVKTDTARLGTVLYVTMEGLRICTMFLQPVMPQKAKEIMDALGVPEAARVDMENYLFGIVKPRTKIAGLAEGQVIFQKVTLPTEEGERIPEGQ
Assay: Leishmania donovani Methionine tRNA synthetase (LdMetRS):v7. Dose response assay
Format: functional
Design: conc 80 nM, time 150 minutes

## CS(=O)(=O)N1CCN(c2ccc3ccc(C(=O)NCC4CC4)cn23)CC1
BOTTOM 3.917889821, HILLSLOPE 2.161741125, MAX_EFFECT 61.66007905, TOP 61.91262666
  PXC50: 4.97
BOTTOM -0.968460018, HILLSLOPE 1.661925269, MAX_EFFECT 62.22222222, TOP 66.45309128
  PXC50: 4.79

## Cc1nc(N2CCN(C3CCOCC3)CC2)c2ccsc2n1
MAX_EFFECT 2.659574468
  PXC50: < 4
MAX_EFFECT 4.663212435
  PXC50: < 4

## N[C@@H]1CCOc2c(Cl)cc(Cl)cc21
MAX_EFFECT 3.676470588
  PXC50: < 2.7
MAX_EFFECT 16.70480549
  PXC50: < 2.7

## O=C(O)C1CCCN1c1nc(-c2ccc(Cl)cc2)cc(C(F)(F)F)n1 (stereo not given)
MAX_EFFECT 7.310704961
  PXC50: < 4
MAX_EFFECT 9.138381201
  PXC50: < 4

## O=C(CC1CCCCC1)N1CCC(c2ncc3c(n2)CCNC3)CC1
MAX_EFFECT 14.51247166
  PXC50: < 4
MAX_EFFECT 29.90654206
  PXC50: < 4

## Cc1nc(N(C)CC(=O)NC2CC2)c2c3c(sc2n1)CCCC3
MAX_EFFECT 4.761904762
  PXC50: < 4
MAX_EFFECT 5.333333333
  PXC50: < 4

## Nc1noc2ccc(-c3cnc4ccc(NCC5CCCO5)nn34)cc12 (stereo not given)
MAX_EFFECT 19.33842239
  PXC50: < 4
MAX_EFFECT 25.0
  PXC50: < 4

## CCN(CC)C(=O)CN(C)c1nc(C)nc2sc(-c3ccccc3)cc12
MAX_EFFECT 23.46666667
  PXC50: < 4
MAX_EFFECT 30.15873016
  PXC50: < 4

## CN(CCO)c1nc(-c2ccsc2)nc2sc3c(c12)CCCC3
MAX_EFFECT 26.13333333
  PXC50: < 4
MAX_EFFECT 28.04232804
  PXC50: < 4

## CCc1nc(NCCCOC(C)C)c2c3c(sc2n1)CCC3
MAX_EFFECT 10.56511057
  PXC50: < 4
MAX_EFFECT 12.06030151
  PXC50: < 4

## N[C@H](COc1cccc(F)c1Oc1ccc(Cl)cc1)CC1CCCCC1
BOTTOM 8.516712257, HILLSLOPE 1.897669447, MAX_EFFECT 94.20289855, TOP 100.0
  PXC50: 4.49
BOTTOM 8.547488971, HILLSLOPE 2.365761437, MAX_EFFECT 99.14712154, TOP 101.5267465
  PXC50: 4.51

## Cc1nc(N(C)CC(=O)N(C)C)c2c(-c3ccccc3)csc2n1
MAX_EFFECT 5.289672544
  PXC50: < 4
MAX_EFFECT 6.361323155
  PXC50: < 4

## CC(=O)N1CCN(c2nc(C(F)(F)F)nc3sc(C)c(C)c23)CC1
MAX_EFFECT 7.310704961
  PXC50: < 4
MAX_EFFECT 8.093994778
  PXC50: < 4

## CS(=O)(=O)N1CCN(c2ccc3ccc(C(=O)NCC(=O)N4CCOCC4)cn23)CC1
BOTTOM 0.290613171, HILLSLOPE 1.637678219, MAX_EFFECT 51.19617225, TOP 53.26483222
  PXC50: 4.83
BOTTOM 5.655540606, HILLSLOPE 2.540340494, MAX_EFFECT 56.3071298, TOP 55.42961413
  PXC50: 4.8

## COCCNc1nc(C)nc2sc3c(c12)CCCC3
MAX_EFFECT 3.174603175
  PXC50: < 4
MAX_EFFECT 4.266666667
  PXC50: < 4

## CS(=O)(=O)N1CCN(c2ccc3ccc(C(=O)NC4Cc5ccccc5C4)cn23)CC1
BOTTOM 1.298239116, HILLSLOPE 2.724135748, MAX_EFFECT 51.19617225, TOP 47.98570818
  PXC50: 5.08
BOTTOM 7.56395186, HILLSLOPE 1.844448201, MAX_EFFECT 55.57586837, TOP 59.35407924
  PXC50: 4.75

## CC(C)C[C@H](N)COc1ccccc1N1CCCC1=O
MAX_EFFECT 8.074534161
  PXC50: < 4
MAX_EFFECT 13.85927505
  PXC50: < 4

## CCc1cc2c(NCCCN(C)C)nc(C)nc2s1
MAX_EFFECT 11.55778894
  PXC50: < 4
MAX_EFFECT 12.03931204
  PXC50: < 4

## CNc1nc(CN2CCOCC2)nc2sc3c(c12)CCC(C)C3 (stereo not given)
MAX_EFFECT 4.668304668
  PXC50: < 4
MAX_EFFECT 7.035175879
  PXC50: < 4

## CC(=O)N1CCN(C(=O)c2ccc3ccc(N4CCN(S(C)(=O)=O)CC4)n3c2)CC1
BOTTOM 3.542001412, HILLSLOPE 2.454286416, MAX_EFFECT 62.83018868, TOP 64.11209582
  PXC50: 4.91
BOTTOM 3.854741042, HILLSLOPE 2.302398718, MAX_EFFECT 55.70776256, TOP 55.14895524
  PXC50: 4.97

## CN1CCN(C(=O)CNC(=O)c2ccc3ccc(N4CCN(S(C)(=O)=O)CC4)n3c2)CC1
BOTTOM 0.0904, HILLSLOPE 2.137945772, MAX_EFFECT 50.23923445, TOP 52.555747
  PXC50: 4.83
BOTTOM 3.391781155, HILLSLOPE 3.900764743, MAX_EFFECT 59.59780622, TOP 59.91227163
  PXC50: 4.76

## Cc1nc(NCCCO)c2c(-c3cccs3)csc2n1
MAX_EFFECT 5.852417303
  PXC50: < 4
MAX_EFFECT 7.808564232
  PXC50: < 4

## Cc1nc(NCCS(N)(=O)=O)c2c(-c3ccccc3)csc2n1
MAX_EFFECT 6.870229008
  PXC50: < 4
MAX_EFFECT 12.34256927
  PXC50: < 4

## O=C(c1ccccc1)C1CCN(c2cncc(-n3cccn3)n2)CC1
MAX_EFFECT 17.57719715
  PXC50: < 4
MAX_EFFECT 27.64084507
  PXC50: < 4

## NC(=O)C1CN(c2nc(C3CC3)nc3sc4c(c23)CCCC4)CCO1 (stereo not given)
MAX_EFFECT 5.699481865
  PXC50: < 4
MAX_EFFECT 7.446808511
  PXC50: < 4

## CC(C)C[C@H](N)COc1ccc(-c2ccccc2)c(F)c1
MAX_EFFECT 23.6673774
  PXC50: < 4
MAX_EFFECT 25.46583851
  PXC50: < 4

## Nc1noc2ccc(-c3cnc4ccc(NCCn5cccn5)nn34)cc12
MAX_EFFECT 13.59649123
  PXC50: < 4
MAX_EFFECT 13.74045802
  PXC50: < 4

## CCN(CCO)c1nc(-c2ccsc2)nc2sc3c(c12)CCCC3
MAX_EFFECT 43.2
  PXC50: < 4
MAX_EFFECT 48.67724868
  PXC50: < 4

## Cc1cc(Br)sc1CNCCCNc1cc(=O)c2ccccc2[nH]1
BOTTOM 0.0, HILLSLOPE 1.706331743, MAX_EFFECT 106.0465116, TOP 103.2080248
  PXC50: 6.25
BOTTOM 0.0, HILLSLOPE 2.906661209, MAX_EFFECT 104.1958042, TOP 102.1210588
  PXC50: 6.14

## CNS(=O)(=O)c1cc(C(C)C)c(Br)cc1C(C)C
MAX_EFFECT 9.649122807
  PXC50: < 4
MAX_EFFECT 14.58333333
  PXC50: < 4
